Reference: PubChem BioAssay AID463173 (ICCB-Longwood Screening Facility, Harvard Medical School, 2010)
Out of some 52,000 compounds screened, about 4,300 (8.3%) were called active. Many of the other results were omitted from the sample, so actives are more common in it than they were. A number with no mark means an inactive call. Cut-off read from the data, not from the text of the source: active = survival mostly below about 52% (no sharp cut-off); inactive = mostly above about 56%.

Tested on: DeltatarO mutant
Assay: S. aureus survival, RN4220 and DeltatarO strains – OD600, teichoic acid synthesis inhibitors, primary screen (AID 463173)
Conditions: S. aureus RN4220 wild type/DeltatarO growth, OD600, 18 h, stronger effect = lower value, screened at 18.75 µg/mL (by protocol)

Point of comparison: `COc1cccc(CNC(=O)CCn2c(=O)c3cccn3c3cccnc32)c1OC`, survival 98%. Against it:
- Cc1c(CNC2CCCCC2)c(C(=O)O)c(C)n1Cc1ccc(F)cc1 — lower, 85%
- Cc1ccc(-c2ccc(C#N)c(=O)n2CC(=O)N2CCNC(=O)C2(C)C)cc1 — lower, 88%
- COc1ccc(CCNC(=O)C(=O)NCC(c2ccco2)S(=O)(=O)c2ccccc2)cc1OC (stereo not given) — lower, 54%
- COc1ccc(S(=O)(=O)N(C(=O)c2ccncc2)c2ccc3oc(C)c(C(C)=O)c3c2)cc1 — higher, 152%
- CCc1nn(-c2ccccc2)c2nc(-c3ccc(O)cc3)c3cc(OC)c(OC)cc3c12 — lower, 74%
- COc1ccc(Cc2nc3c4cnn(-c5ccccc5F)c4ncn3n2)cc1 — lower, 81%
- Cc1cc(-n2c(SCC(=O)NCc3ccccc3)nc3ccsc3c2=O)ccc1Cl — lower, 87%
- O=C(O)CCc1ccc(-c2ccccc2)n1-c1ccc(C(=O)O)cc1 — higher, 131%
- CC(=O)c1cccc(-n2c(CCC(=O)O)ccc2-c2ccccc2)c1 — lower, 74%
- Cc1cccc(C2NC(=O)c3c(sc4c3CCN(C)C4)N2)c1O (stereo not given) — higher, 125%
- CCn1c(=O)c2sccc2n2c(CCCC(=O)N3CCN(c4ccccc4OC)CC3)nnc12 — lower, 91%
- COc1ccc(NC(=O)c2cc(C3CC3)nc3c2c(C)nn3-c2ccccc2)cc1 — lower, 53%
- CC(=O)c1ccc(NC(=O)c2cc(C)nc3c2c(C)nn3-c2ccc(C)cc2)cc1 — higher, 102%
- COc1ccc(NC(=O)c2cc(C3CC3)nc3c2c(C)nn3-c2ccc(C)cc2)cc1OC — higher, 144%
- COc1ccccc1NC(=O)c1cc(C2CC2)nc2c1c(C)nn2-c1ccc(C)cc1 — the same, 98%
- Nc1c(C(=O)Nc2ccccc2)nnn1Cc1ccc(F)cc1Cl — higher, 99%
- O=C(Cn1cc(S(=O)(=O)Cc2cccc(Cl)c2)c2ccccc21)NCc1ccccc1Cl — lower, 91%
- O=C1CSC(N(c2ccccc2)c2ccccc2)=N1 — lower, 96%
- Cc1ccc(CNC(=O)CCS(=O)(=O)c2cc3c4c(c2)CCN4C(=O)CC3)cc1 — lower, 67%
- Cn1nc(C(=O)N2CCN(c3ccccc3)CC2)c2c1-c1ccccc1SC2 — lower, 80%
- Cc1ccc2c(c1)-c1onc(C(=O)N3CCN(c4ccc(Cl)cc4)CC3)c1CO2 — lower, 63%
- Cn1nc(C(=O)N2CCN(c3ccc(F)cc3)CC2)c2c1-c1ccccc1SC2 — lower, 77%
- Cn1nc(C(=O)N2CCN(c3ccccc3)CC2)c2c1-c1ccccc1S(=O)(=O)C2 — lower, 51%
- Cc1cccc(N2CCN(C(=O)c3nn(C)c4c3CS(=O)(=O)c3ccccc3-4)CC2)c1C — lower, 67%
- Cc1ccc(N2CCN(C(=O)c3nn(C)c4c3CS(=O)(=O)c3ccccc3-4)CC2)c(C)c1 — lower, 77%
- Cc1ccc2c(c1)-c1onc(C(=O)N3CCN(c4cc(C)ccc4C)CC3)c1CO2 — lower, 66%
- Cn1nc(C(=O)N2CCN(c3ccc(Cl)cc3)CC2)c2c1-c1ccccc1S(=O)(=O)C2 — lower, 51%

For `CCOC(=O)c1ccc(-n2c(CCC(=O)O)ccc2-c2ccccc2)cc1O`, the survival was 43% (active).
With `CC(=O)c1ccc(NC(=O)c2cc(C3CC3)nc3c2c(C)nn3-c2ccc(C)cc2)cc1` the survival was 46% (active).
For `COc1ccc(NC(=O)c2cc(C3CC3)nc3c2c(C)nn3-c2ccccc2)c(OC)c1`, the survival was 37% (active).
For `Cn1nc(C(=O)N2CCN(c3ccccc3F)CC2)c2c1-c1ccccc1SC2`, the survival was 32% (active).
With `Cn1nc(C(=O)N2CCN(c3cccc(Cl)c3)CC2)c2c1-c1ccccc1S(=O)(=O)C2` the survival was 37% (active).
For `Cc1ccc(C)c(N2CCN(C(=O)c3nn(C)c4c3CS(=O)(=O)c3ccccc3-4)CC2)c1`, the survival was 49% (active).
For `Cc1ccc2c(c1)-c1onc(C(=O)N3CCN(c4cc(Cl)ccc4C)CC3)c1CO2`, the survival was 57% (active).
